# Assay results reported in PubChem BioAssay.
# A number with no mark means an inactive call. The list shows a part of the results. The source made the active and inactive calls.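 How the source made its calls, unless noted: active means inhibition above the hit cutoff set in the earlier primary screen (cut at about 27% in these data); inactive means the rest.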
# Columns and labels:
# [1] = biological target: Protein phosphatase methylesterase 1 (Homo sapiens) (UniProt Q9Y570); test: PME-1 inhibitor activity retest, confirmation, biochemical, fluorescence polarization, FP-Rh probe, triplicate (AID 2171); details: recombinant PME-1, FP-Rh probe fluorescence polarization; at 5.9 µM; active compounds read high;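 further: 0% = enzyme with DMSO and 100% = wells lacking PME-1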
# [2] = biological target: Nuclear receptor coactivator 3 (Homo sapiens) (UniProt Q9Y6Q9); test: SRC3 coactivator transcriptional activity inhibitors, confirmation, cell-based, luminescence, quadruplicate (AID 588792;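 active means mean inhibition over 43.08%, the solvent-only control mean plus 3 SD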;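 further: 0% = DMSO treated cells and 100% = gossypol at 36 µM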); details: HEK293 GAL4-SRC3 luciferase reporter, at 3.6 µM, active compounds read high
# [3] = test system: transactivating tegument protein VP16 (Human herpesvirus 1), Gal4-VP16 luciferase reporter; test: VP16 transactivation inhibitors, counter-screen for SRC3 inhibitor project, cell-based, luminescence, high throughput (AID 588794; in the data active means inhibition above about 30%); details: mammalian cells, VP16-driven luciferase reporter luminescence; at 3.6 µM; active compounds read high
# [4] = biological target: Nuclear receptor coactivator 1 (Homo sapiens) (UniProt Q15788); test: SRC1 coactivator transcriptional activity inhibitors, confirmation, cell-based, luminescence, quadruplicate (AID 588820;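 active means mean inhibition above 46.68%, the untreated control wells mean plus 3 SD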;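 further: 0% = DMSO wells and 100% = gossypol 36 µM treated wells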); details: HEK293 GAL4-SRC1 luciferase reporter, at 3.6 µM, active compounds read high
# [5] = VP16 transactivation inhibitors, counter-screen for SRC1 inhibitor project, cell-based, luminescence, high throughput (AID 588824; in the data active means inhibition above about 25%); details: cell-based VP16 transactivation luciferase luminescence; at 3.6 µM; active compounds read high
# [6] = StAR promoter reporter inhibitors, counter-screen for LRH-1 inverse agonist project, cell-based, luminescence, high throughput (AID 651611; in the data active means inhibition above about 28%); details: StAR promoter luciferase reporter counterscreen, at 3.6 µM, active compounds read high
# [7] = biological target: Nuclear receptor subfamily 5 group A member 2 (Homo sapiens) (UniProt O00482); test: LRH-1 (NR5A2) inverse agonists, retest, confirmation, cell-based, luminescence (AID 651613; in the data active means inhibition above about 42%;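 further: HEK293T cells co-transfected with LRH-1 and StAR promoter luciferase reporter; 0% = vehicle wells and 100% = parental cells lacking receptor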); details: cell-based LRH-1 luciferase reporter, inverse agonism; at 3.6 µM; active compounds read high
# [8] = biological target: Steroidogenic factor 1 (Homo sapiens) (UniProt Q13285); test: SF1 (NR5A1) inverse agonists, counter-screen for LRH-1 inverse agonist project, cell-based, luminescence, high throughput (AID 651614; in the data active means inhibition above about 44%;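 further: cells cotransfected with StAR promoter reporter and SF1 expression vector; 0% = vehicle on cells with receptor and 100% = vehicle on cells lacking receptor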); details: cell-based SF1 luciferase reporter, at 3.6 µM, active compounds read high
# [9] = VP16 transactivation reporter inhibitors, counter-screen for LRH-1 inverse agonist project, cell-based, luminescence, high throughput (AID 651615; in the data active means inhibition above about 33%); details: Gal4-VP16 luciferase reporter cells, at 3.6 µM, active compounds read high
# [10] = test system: transactivating tegument protein VP16 (Human herpesvirus 1); test: VP16 transactivation reporter inhibitors, counter-screen for SRC2 inhibitor project, cell-based, luminescence, single concentration (AID 652007; in the data active means inhibition above about 36%); details: cell-based VP16 transactivation luciferase reporter, at 8.9 µM, active compounds read high
# [11] = biological target: Nuclear receptor coactivator 2 (Homo sapiens) (UniProt Q15596); test: SRC2 coactivator transcriptional activity inhibitors, confirmation, cell-based, luminescence, HEK293, triplicate (AID 652008;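 active means mean inhibition above 46.5%, the solvent-only control mean plus 3 SD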;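 further: 0% = DMSO-treated cells and 100% = Gossypol at 36 µM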); details: HEK293 GAL4-SRC2 luciferase reporter, at 8.9 µM, active compounds read high
# [12] = biological target: Glutathione S-transferase omega-1 (Homo sapiens) (UniProt P78417); test: GSTO1 inhibitor hit confirmation, counter-screen for RBBP9 inhibitor project, biochemical, fluorescence polarization, triplicate (AID 2176;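 active means inhibition above the primary screen's cutoff, its mean inhibition plus 3 SD, cut at about 35% in these data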;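 further: loss of polarization as inhibitors block binding of rhodamine sulfonate ester activity probe; 0% = GSTO1 with DMSO and 100% = wells lacking GSTO1 enzyme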); details: recombinant GSTO1, probe fluorescence polarization; at 5.96 µM; active compounds read high
# [13] = biological target: Oxysterols receptor LXR-beta (Homo sapiens) (UniProt P55055); test: LXR agonists, Gal4 luciferase reporter, confirmation, counter-screen for hcDAF-12 agonist project, cell-based, luminescence, HEK293, H. contortus campaign (AID 743027;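 active means mean percent activation of the reporter above a cutoff set as the average over tested compounds plus their standard deviation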); details: HEK293 Gal4-LXR tk-luc reporter, 24 h, at 6.8 µM, active compounds read high, normalized: DMSO 0%, positive control 100%
# [14] = test system: Nuclear hormone receptor DAF-12 (Haemonchus contortus); test: H. contortus DAF-12 receptor agonists, confirmation, cell-based, luminescence, HEK293, lit1-tk-luc, triplicate (AID 743032;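 active means mean activation across triplicate tests above the threshold derived from the earlier primary screen, cut at about 5.5% in these data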;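 further: 0% = DMSO only wells and 100% = 3 µM Δ7-dafachronic acid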); details: HEK293 hcDAF-12 lit1-tk-luc reporter, at 6.8 µM, active compounds read high, % of Δ7-dafachronic acid response
# [15] = test system: DAF-12 nuclear receptor (Heterodera glycines), GAL4-LBD fusion; test: H. glycines DAF-12 receptor agonists, confirmation, cell-based, luminescence, HEK293, GAL4-LBD fusion (AID 743050;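 active means mean activation over triplicate wells above the hit cutoff derived from the earlier primary screen, cut at about 11% in these data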;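 further: 0% = DMSO low control and 100% = 2 mM sodium butyrate high control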); details: HEK293 GAL4-hgDAF12 luciferase reporter, agonist mode; at 6.8 µM; active compounds read high; percent of butyrate response
# [16] = biological target: Oxysterols receptor LXR-beta (Homo sapiens) (UniProt P55055); test: LXR agonists, Gal4 luciferase reporter, confirmation, counter-screen for hgDAF-12 agonist project, cell-based, luminescence, HEK293, H. glycines campaign (AID 743051;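 active means mean activation of the triplicate above a set limit carried over from the primary screen, none filed active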); details: 24 h, at 6.8 µM, active compounds read high
# Sequence of Glutathione S-transferase omega-1 (Homo sapiens) (P78417 whole entry, looked up, the tested form may be a part): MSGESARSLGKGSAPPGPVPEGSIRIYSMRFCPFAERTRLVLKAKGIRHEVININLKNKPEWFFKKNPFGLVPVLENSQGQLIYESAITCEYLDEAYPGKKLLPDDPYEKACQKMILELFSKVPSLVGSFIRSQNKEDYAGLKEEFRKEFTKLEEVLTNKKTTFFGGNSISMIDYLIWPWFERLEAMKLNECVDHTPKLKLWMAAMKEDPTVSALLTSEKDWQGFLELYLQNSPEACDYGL
# Sequence of Nuclear receptor coactivator 1 (Homo sapiens) (Q15788 whole entry, looked up, the tested form may be a part): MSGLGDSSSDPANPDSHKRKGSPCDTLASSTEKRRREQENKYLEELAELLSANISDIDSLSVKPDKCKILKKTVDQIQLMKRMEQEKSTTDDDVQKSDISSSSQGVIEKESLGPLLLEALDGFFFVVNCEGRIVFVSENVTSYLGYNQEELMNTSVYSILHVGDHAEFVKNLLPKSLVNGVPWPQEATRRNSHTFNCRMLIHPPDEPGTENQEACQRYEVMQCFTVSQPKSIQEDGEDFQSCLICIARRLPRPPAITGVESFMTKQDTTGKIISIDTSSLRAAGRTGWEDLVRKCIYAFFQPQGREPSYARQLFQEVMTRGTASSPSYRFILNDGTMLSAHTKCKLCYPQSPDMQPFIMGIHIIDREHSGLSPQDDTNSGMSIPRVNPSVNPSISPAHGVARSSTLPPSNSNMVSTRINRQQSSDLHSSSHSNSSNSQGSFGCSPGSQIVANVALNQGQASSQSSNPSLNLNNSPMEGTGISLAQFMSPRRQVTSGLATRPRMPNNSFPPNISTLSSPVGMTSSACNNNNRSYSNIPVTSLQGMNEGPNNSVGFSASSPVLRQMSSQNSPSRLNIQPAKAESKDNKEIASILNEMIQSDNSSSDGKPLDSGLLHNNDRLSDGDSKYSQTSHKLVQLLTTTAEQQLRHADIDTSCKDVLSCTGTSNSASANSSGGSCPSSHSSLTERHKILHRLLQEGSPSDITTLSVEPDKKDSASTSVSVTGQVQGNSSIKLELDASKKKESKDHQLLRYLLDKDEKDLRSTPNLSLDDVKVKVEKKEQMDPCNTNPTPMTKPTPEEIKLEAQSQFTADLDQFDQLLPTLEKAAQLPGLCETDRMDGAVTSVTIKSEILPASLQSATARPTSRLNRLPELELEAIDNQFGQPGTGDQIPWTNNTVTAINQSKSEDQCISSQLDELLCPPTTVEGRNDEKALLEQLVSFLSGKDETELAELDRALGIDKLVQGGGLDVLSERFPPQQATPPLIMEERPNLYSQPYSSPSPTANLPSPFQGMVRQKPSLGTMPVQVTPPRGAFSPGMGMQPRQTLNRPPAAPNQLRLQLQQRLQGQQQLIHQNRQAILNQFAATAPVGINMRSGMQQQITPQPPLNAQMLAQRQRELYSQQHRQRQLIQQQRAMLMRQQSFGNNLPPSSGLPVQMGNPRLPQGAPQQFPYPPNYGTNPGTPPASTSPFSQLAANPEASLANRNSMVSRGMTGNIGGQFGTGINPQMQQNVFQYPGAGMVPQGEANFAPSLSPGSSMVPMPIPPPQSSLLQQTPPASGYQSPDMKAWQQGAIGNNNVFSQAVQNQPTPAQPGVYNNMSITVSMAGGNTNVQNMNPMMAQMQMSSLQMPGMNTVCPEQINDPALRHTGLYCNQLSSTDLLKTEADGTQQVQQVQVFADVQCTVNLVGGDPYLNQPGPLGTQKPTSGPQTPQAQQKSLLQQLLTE
# Sequence of Steroidogenic factor 1 (Homo sapiens) (Q13285 whole entry, looked up, the tested form may be a part): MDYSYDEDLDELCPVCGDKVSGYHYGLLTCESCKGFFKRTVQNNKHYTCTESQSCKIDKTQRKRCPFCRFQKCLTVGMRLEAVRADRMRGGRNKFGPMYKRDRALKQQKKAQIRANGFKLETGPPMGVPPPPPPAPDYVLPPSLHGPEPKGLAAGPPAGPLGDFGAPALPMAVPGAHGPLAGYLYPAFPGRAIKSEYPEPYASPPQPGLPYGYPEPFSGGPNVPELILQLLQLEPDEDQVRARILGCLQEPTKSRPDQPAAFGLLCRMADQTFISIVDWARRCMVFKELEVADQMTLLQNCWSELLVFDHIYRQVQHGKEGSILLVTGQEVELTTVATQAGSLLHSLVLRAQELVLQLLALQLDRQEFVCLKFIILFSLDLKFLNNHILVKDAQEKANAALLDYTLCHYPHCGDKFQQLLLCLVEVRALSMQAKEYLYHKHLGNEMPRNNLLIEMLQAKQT
# Sequence of Protein phosphatase methylesterase 1 (Homo sapiens) (Q9Y570 whole entry, looked up, the tested form may be a part): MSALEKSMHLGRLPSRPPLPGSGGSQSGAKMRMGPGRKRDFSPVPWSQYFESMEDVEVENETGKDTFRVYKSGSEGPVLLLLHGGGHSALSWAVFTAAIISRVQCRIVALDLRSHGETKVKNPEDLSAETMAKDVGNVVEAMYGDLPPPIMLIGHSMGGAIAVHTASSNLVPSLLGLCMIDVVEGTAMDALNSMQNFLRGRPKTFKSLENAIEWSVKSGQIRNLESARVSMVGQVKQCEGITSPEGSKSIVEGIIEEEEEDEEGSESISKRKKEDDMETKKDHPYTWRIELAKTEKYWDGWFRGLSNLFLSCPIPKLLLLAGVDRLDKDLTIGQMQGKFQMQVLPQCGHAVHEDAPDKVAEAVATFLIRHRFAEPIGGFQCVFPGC
# Sequence of Nuclear receptor subfamily 5 group A member 2 (Homo sapiens) (O00482 whole entry, looked up): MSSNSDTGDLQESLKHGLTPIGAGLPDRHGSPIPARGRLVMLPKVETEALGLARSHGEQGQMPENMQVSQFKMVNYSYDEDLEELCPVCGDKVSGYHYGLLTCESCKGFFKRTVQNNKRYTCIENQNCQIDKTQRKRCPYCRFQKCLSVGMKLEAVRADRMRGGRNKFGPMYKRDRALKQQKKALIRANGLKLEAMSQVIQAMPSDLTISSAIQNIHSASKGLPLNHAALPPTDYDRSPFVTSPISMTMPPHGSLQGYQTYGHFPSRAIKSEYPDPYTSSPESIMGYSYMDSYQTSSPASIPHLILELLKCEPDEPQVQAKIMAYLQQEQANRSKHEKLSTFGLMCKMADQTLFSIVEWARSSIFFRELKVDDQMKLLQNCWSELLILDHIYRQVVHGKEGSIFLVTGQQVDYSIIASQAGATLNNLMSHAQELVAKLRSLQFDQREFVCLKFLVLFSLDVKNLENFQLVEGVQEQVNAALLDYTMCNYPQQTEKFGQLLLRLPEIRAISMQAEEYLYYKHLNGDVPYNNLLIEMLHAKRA
# Sequence of Nuclear receptor coactivator 2 (Homo sapiens) (Q15596 whole entry, looked up, the tested form may be a part): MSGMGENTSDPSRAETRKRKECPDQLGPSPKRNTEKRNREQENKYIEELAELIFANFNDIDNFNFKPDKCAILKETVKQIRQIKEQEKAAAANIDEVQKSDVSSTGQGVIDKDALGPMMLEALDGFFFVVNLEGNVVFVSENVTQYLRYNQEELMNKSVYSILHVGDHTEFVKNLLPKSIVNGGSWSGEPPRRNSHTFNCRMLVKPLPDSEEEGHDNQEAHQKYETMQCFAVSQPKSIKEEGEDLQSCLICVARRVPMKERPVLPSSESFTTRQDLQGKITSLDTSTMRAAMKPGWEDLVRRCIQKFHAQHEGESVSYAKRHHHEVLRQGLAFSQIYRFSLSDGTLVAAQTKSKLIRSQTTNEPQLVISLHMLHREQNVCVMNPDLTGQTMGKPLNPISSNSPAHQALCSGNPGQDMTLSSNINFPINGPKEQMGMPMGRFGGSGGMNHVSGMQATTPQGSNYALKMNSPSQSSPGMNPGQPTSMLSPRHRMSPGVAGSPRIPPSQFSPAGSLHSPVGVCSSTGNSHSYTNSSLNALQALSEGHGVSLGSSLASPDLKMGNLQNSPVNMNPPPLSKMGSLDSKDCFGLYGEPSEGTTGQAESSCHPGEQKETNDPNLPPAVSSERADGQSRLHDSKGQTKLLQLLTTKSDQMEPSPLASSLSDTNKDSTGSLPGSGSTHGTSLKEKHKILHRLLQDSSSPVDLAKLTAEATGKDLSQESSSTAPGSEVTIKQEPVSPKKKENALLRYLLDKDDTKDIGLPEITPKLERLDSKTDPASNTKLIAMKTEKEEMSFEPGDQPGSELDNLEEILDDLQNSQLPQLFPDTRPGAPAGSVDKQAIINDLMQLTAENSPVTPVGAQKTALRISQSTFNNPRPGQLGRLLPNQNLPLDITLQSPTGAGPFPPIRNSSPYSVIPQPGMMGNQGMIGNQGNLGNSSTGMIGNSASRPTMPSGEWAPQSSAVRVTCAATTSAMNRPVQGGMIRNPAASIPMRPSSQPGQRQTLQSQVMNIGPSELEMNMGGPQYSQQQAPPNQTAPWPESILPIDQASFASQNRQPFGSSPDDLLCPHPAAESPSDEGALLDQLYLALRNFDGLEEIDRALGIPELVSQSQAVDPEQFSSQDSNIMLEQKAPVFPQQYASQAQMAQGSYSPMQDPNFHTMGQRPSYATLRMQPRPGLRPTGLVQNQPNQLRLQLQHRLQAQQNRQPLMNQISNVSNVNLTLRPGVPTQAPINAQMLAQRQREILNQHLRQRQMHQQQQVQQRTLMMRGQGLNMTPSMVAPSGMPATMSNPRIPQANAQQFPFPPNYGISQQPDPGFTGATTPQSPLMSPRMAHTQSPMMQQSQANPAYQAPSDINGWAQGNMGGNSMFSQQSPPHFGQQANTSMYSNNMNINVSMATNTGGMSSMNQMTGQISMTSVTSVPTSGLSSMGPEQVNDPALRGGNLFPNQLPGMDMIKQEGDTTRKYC
# Sequence of Oxysterols receptor LXR-beta (Homo sapiens) (P55055 whole entry, looked up, the tested form may be a part): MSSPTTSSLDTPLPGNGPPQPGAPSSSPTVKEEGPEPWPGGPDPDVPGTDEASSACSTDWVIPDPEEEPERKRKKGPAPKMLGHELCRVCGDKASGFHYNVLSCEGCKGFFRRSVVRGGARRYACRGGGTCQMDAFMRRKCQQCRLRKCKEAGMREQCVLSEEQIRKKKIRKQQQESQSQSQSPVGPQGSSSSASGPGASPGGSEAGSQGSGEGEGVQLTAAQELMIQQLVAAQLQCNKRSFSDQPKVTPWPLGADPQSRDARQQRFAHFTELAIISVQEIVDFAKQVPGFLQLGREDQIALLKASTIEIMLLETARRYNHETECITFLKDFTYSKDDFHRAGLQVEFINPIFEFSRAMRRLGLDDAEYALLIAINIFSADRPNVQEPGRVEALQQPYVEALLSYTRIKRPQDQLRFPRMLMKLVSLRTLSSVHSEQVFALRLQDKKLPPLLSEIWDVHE
smiles,measurement,setting,value
Brc1ccc(N/N=C(/N=Nc2nn[nH]n2)c2ccccc2)cc1,inhibition,[1],57.1% (active)
same,inhibition,[2],83.2% (active)
same,inhibition,[3],80.2% (active)
Cc1ccc(C(C)C)c(OCc2ccc(C(=O)N/N=C/c3ccc(O)cc3O)cc2)c1,inhibition,[1],-0.21%
same,inhibition,[2],77.2% (active)
same,inhibition,[3],78.3% (active)
same,inhibition,[4],67% (active)
same,inhibition,[5],77% (active)
same,inhibition,[6],80.8% (active)
same,inhibition,[7],100% (active)
same,inhibition,[8],80.9% (active)
same,inhibition,[9],71.2% (active)
same,inhibition,[10],20.9%
same,inhibition,[11],68.3% (active)
Oc1ccccc1N=Nc1nc(-c2ccccc2)c(-c2ccccc2)[nH]1,inhibition,[1],-3.97%
same,inhibition,[2],81.4% (active)
same,inhibition,[3],76.4% (active)
same,inhibition,[4],76.5% (active)
same,inhibition,[5],71% (active)
same,inhibition,[6],86.9% (active)
same,inhibition,[7],98.3% (active)
same,inhibition,[8],84% (active)
same,inhibition,[9],65.3% (active)
Cn1c2ccccc2c2cc(/C=N/NC(=O)c3ccc(N)cc3)ccc21,inhibition,[1],19.7%
CCN(c1ccccc1)S(=O)(=O)c1ccc(OC)c(NC(=O)CNCCc2ccccc2)c1,inhibition,[1],19.9%
O=C(O)CSc1cc(NS(=O)(=O)c2ccc(Cl)cc2)c2ccccc2c1O,inhibition,[1],14.2%
COc1ccc(-c2cc(-c3ccc(C)cc3)n[nH]2)c(O)c1,inhibition,[1],37.7% (active)
CCN1/C(=C/C=C/c2oc3ccc(-c4ccccc4)cc3[n+]2CC)Oc2ccc(-c3ccccc3)cc21,inhibition,[1],-81.5%
same,inhibition,[2],98.3% (active)
same,inhibition,[3],95.4% (active)
same,inhibition,[4],71.9% (active)
same,inhibition,[5],94.2% (active)
same,inhibition,[6],92.2% (active)
same,inhibition,[7],110% (active)
same,inhibition,[8],97.2% (active)
same,inhibition,[9],96.4% (active)
O=C(Nc1ccc(N2CCOCC2)cc1)Nc1ccc2nc(-c3ccco3)c(-c3ccco3)nc2c1,inhibition,[1],39.5% (active)
Cc1oc2c(c1C(=O)c1ccccc1)C(=O)C(=O)c1ccccc1-2,inhibition,[1],18.1%
same,inhibition,[10],-18.3%
same,inhibition,[11],99.5% (active)
CN(C)S(=O)(=O)c1cccc(NC(=S)N/N=C/c2cc(Br)ccc2O)c1,inhibition,[1],16.8%
same,inhibition,[2],55.4% (active)
same,inhibition,[3],59.2% (active)
same,inhibition,[10],-15.5%
same,inhibition,[11],24.2%
COc1ccc2c(c1)[nH]c1c(N3CCN(Cc4ccc5c(c4)OCO5)CC3)ncnc12,inhibition,[1],14.8%
same,inhibition,[7],50.2% (active)
same,inhibition,[8],53.7% (active)
c1coc(-c2nc3nc4ccccc4n3nc2-c2ccco2)c1,inhibition,[12],16.5%
O=C1C(SCCO)=C(SCCO)C(=O)c2ccccc21,inhibition,[1],38.3% (active)
same,inhibition,[6],26.2%
same,inhibition,[7],76.3% (active)
same,inhibition,[8],74.8% (active)
same,inhibition,[9],46.1% (active)
C[n+]1ccccc1C1CCCC/C1=N\Nc1ccc([N+](=O)[O-])cc1[N+](=O)[O-] (stereo unspecified),inhibition,[12],6.21%
C(=N\Nc1nc2ccccc2[nH]1)/c1cccc2cccnc12,inhibition,[1],60.2% (active)
same,inhibition,[2],44.8% (active)
same,inhibition,[3],8.83%
same,inhibition,[6],49.4% (active)
same,inhibition,[7],74% (active)
same,inhibition,[8],64.3% (active)
same,inhibition,[9],23.9%
COc1cccc(/C=N/NC(=O)c2cc3c(OC)ccc(OC)c3[nH]2)c1O,inhibition,[1],32.6% (active)
same,inhibition,[4],28.5%
same,inhibition,[5],29.7% (active)
same,inhibition,[10],-23.7%
same,inhibition,[11],28.4%
CN(c1ccccc1)S(=O)(=O)c1ccc(NC(=O)c2nc(S(C)(=O)=O)ncc2Cl)cc1,inhibition,[1],24.2%
same,inhibition,[10],94.3% (active)
same,inhibition,[11],77.3% (active)
COc1cc(/C=N/Nc2nc3ccccc3s2)ccc1O,inhibition,[1],57.7% (active)
same,activation,[13],1.25%
same,activation,[14],12.4% (active)
same,activation,[15],18.2% (active)
same,activation,[16],0.97%
CN1CCN(c2ccc(NC(=O)c3ccc(-c4ccc(Br)cc4)o3)cc2)CC1,inhibition,[1],37.4% (active)
same,inhibition,[6],0.51%
same,inhibition,[7],52% (active)
same,inhibition,[8],50.9% (active)
same,inhibition,[9],13.1%
O=C1OC(Nc2cc(Br)cc3cccnc23)c2ccccc21 (stereo unspecified),inhibition,[1],6.18%
same,inhibition,[6],16.4%
same,inhibition,[7],25.9%
same,inhibition,[8],31.6%
same,inhibition,[9],13.6%
CC(=O)C1C(=O)c2c(cccc2[N+](=O)[O-])C1=Nc1ccc(S(N)(=O)=O)cc1 (stereo unspecified),inhibition,[1],30.2% (active)
same,inhibition,[10],-19.4%
same,inhibition,[11],2.35%
COCCn1c(N)c(C(=O)NCC2CCCO2)c2nc3ccccc3nc21 (stereo unspecified),inhibition,[1],15.1%
same,inhibition,[6],26.9%
same,inhibition,[7],47.2% (active)
same,inhibition,[8],50.4% (active)
same,inhibition,[9],-14.9%
Cc1cccc(-n2c3nc(=O)[nH]c(=O)c-3cc3cc([N+](=O)[O-])ccc32)c1,inhibition,[1],50.6% (active)
same,inhibition,[6],20.4%
same,inhibition,[7],42.1% (active)
same,inhibition,[8],47.4% (active)
same,inhibition,[9],27.6%
CC1C(=O)Nc2ccccc2N1C(=O)c1ccc(F)cc1F (stereo unspecified),inhibition,[12],5.92%
O=[N+]([O-])c1cccc(-c2nc(-c3cccs3)c(-c3cccs3)[nH]2)c1,inhibition,[1],13%
same,inhibition,[6],19.7%
same,inhibition,[7],55% (active)
same,inhibition,[8],42.7% (active)
same,inhibition,[9],-12.5%
CC(C)(C)OC(=O)c1c(N)n(CCCN2CCCC2=O)c2nc3ccccc3nc12,inhibition,[12],57.9% (active)
COc1ccc2c(c1)OC(O)(C(F)(F)C(F)F)CC2=O (stereo unspecified),inhibition,[12],5.88%
O=[N+]([O-])c1ccc(-c2nc(-c3cccs3)c(-c3cccs3)[nH]2)cc1,inhibition,[1],21.5%
same,inhibition,[6],15.5%
same,inhibition,[7],59.5% (active)
same,inhibition,[8],50.8% (active)
same,inhibition,[9],-8.61%
Nc1ccc2oc(-c3cc(Br)ccc3Cl)nc2c1,inhibition,[1],9.02%
same,inhibition,[6],-34.3%
same,inhibition,[7],45.4% (active)
same,inhibition,[8],32.9%
same,inhibition,[9],-44.9%
CCCn1nc([N+](=O)[O-])c(C(C#N)c2nc3ccccc3s2)c(Cl)c1=O (stereo unspecified),inhibition,[1],28.7% (active)
same,inhibition,[10],20.4%
same,inhibition,[11],20.3%
COc1cccc(/C=N/NC(=O)c2[nH]c(C)c(C(=O)N/N=C/c3cccc(OC)c3O)c2C)c1O,inhibition,[1],-31.6%
same,inhibition,[6],42.2% (active)
same,inhibition,[7],24.8%
same,inhibition,[8],17.4%
same,inhibition,[9],25.2%
Cc1ccc(NC(=O)c2ccc(Nc3c([N+](=O)[O-])cc([N+](=O)[O-])cc3[N+](=O)[O-])cc2)cc1,inhibition,[1],30.6% (active)
same,inhibition,[2],7.5%
same,inhibition,[3],2.96%
same,inhibition,[10],50% (active)
same,inhibition,[11],27.1%
Cc1ccc(C(C)C)c(OCc2ccc(C(=O)N/N=C/c3ccc(O)c(O)c3)cc2)c1,inhibition,[1],-9.52%
same,inhibition,[10],-11%
same,inhibition,[11],62.6% (active)
O=C1C(Cl)=C(Nc2ccc3cn[nH]c3c2)C(=O)c2ccccc21,inhibition,[1],31.7% (active)
same,inhibition,[10],-24%
same,inhibition,[11],52.9% (active)
COc1cccc2c1C(=O)c1c(O)c3c(c(O)c1C2=O)C[C@](O)(C(C)=O)C[C@H]3O[C@@H]1C[C@@H](N)[C@@H](O)[C@@H](C)O1,inhibition,[1],40.8% (active)
same,inhibition,[6],67% (active)
same,inhibition,[7],104% (active)
same,inhibition,[8],92.5% (active)
same,inhibition,[9],77.3% (active)
same,inhibition,[10],40.6% (active)
same,inhibition,[11],41.1%
CCc1ccc(S(=O)(=O)/N=C2\C=C(Nc3ccc(O)cc3)C(=O)c3ccccc32)cc1,inhibition,[1],36.8% (active)
same,inhibition,[6],90.1% (active)
same,inhibition,[7],105% (active)
same,inhibition,[8],96% (active)
same,inhibition,[9],94.3% (active)
COc1ccc(N2CCN(c3ncnc4c3[nH]c3ccccc34)CC2)cc1,inhibition,[1],28% (active)
same,inhibition,[4],3.21%
same,inhibition,[5],24.6%
Cc1cc(C)c(S(=O)(=O)/N=C2/C=C(Sc3ncn[nH]3)C(=O)c3ccccc32)cc1C,inhibition,[1],17.7%
same,inhibition,[6],27.3%
same,inhibition,[7],77.8% (active)
same,inhibition,[8],72.5% (active)
same,inhibition,[9],39.7% (active)
C1=C(CCNc2ncnc3c2[nH]c2ccccc23)CCCC1,inhibition,[1],29.3% (active)
same,inhibition,[6],-12%
same,inhibition,[7],36%
same,inhibition,[8],41.4%
same,inhibition,[9],37.5% (active)
O=[N+]([O-])c1ccc(C=Nc2ccc(Cl)cc2Cl)s1,inhibition,[12],11.6%
